This is one part of a sample in which hits are shown more often than they occur.
Dicer processing = inhibitors of human Dicer processing of pre-microRNA. cat-ELCCA pre-miR-21 Dicer processing, chemiluminescence; stronger effect = higher value. Q9UPY3. 47,000 tested, 6% active. z-score at 25 µM; in the data active = z-score above about 3, passing the limit was not always enough;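 note: plate controls were vehicle for no effect and no enzyme for full effect; higher signal means more uncleaved substrate so more Dicer inhibition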
Target sequence (Q9UPY3 whole entry, looked up): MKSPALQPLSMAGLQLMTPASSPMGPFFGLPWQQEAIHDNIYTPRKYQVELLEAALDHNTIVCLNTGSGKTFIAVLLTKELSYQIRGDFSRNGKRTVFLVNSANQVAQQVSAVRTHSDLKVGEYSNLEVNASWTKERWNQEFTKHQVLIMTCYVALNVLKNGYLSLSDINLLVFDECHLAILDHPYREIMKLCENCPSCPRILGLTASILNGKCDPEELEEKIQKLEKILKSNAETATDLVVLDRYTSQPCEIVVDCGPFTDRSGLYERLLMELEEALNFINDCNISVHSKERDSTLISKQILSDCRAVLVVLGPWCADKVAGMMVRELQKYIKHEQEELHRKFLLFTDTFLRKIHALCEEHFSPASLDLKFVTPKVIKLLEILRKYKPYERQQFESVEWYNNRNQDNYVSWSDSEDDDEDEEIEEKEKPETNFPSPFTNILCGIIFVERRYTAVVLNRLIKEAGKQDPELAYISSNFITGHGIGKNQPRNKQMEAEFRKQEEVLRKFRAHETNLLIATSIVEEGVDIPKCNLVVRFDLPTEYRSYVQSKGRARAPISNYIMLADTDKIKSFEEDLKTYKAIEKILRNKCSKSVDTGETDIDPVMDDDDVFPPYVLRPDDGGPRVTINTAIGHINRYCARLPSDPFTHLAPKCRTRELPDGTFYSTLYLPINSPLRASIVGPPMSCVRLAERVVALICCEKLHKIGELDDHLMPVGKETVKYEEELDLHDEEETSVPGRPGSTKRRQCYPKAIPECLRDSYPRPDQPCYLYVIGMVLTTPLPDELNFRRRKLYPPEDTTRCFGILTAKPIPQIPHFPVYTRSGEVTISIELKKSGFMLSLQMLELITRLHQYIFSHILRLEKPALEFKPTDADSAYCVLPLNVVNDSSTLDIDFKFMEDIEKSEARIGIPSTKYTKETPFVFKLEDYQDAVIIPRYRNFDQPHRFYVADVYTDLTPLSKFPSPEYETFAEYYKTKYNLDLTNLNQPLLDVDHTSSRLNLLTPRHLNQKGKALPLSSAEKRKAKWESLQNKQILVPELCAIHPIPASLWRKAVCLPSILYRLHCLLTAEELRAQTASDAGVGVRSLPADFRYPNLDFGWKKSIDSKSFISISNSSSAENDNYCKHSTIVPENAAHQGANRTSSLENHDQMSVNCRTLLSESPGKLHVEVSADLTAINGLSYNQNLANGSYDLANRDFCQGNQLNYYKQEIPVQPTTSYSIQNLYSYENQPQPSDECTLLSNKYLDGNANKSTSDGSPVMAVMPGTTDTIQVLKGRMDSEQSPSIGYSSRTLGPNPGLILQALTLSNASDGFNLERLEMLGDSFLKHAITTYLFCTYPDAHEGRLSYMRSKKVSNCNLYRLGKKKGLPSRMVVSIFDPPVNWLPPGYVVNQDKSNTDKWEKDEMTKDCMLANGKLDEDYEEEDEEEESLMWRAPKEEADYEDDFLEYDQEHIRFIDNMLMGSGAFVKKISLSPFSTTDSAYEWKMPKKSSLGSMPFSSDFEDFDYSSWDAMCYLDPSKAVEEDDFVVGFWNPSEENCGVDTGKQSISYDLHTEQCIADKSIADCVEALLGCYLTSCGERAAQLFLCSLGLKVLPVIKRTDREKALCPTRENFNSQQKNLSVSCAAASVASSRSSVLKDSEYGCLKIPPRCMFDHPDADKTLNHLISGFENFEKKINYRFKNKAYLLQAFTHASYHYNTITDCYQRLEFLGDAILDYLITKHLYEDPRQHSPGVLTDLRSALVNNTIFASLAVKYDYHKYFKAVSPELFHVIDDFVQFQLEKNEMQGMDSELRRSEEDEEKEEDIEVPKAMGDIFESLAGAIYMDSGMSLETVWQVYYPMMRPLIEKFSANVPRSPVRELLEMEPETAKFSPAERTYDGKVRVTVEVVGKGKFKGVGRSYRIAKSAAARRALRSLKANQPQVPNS
* marks the source's active call; other numbers are inactive results.

SMILES | Dicer processing
CO/N=C(\C(=O)Oc1c(Cl)c(Cl)c(Cl)c(Cl)c1Cl)c1ccco1 | 0.75
O=C(NCCCn1ccnc1)c1cc2n(n1)C(C(F)(F)F)CC(c1ccc(Cl)cc1)N2 (stereo not given) | 0.68
N#CC(C#N)Sc1nc2ccccc2[nH]1 | 2.2
Nc1nc2c(c(=O)[nH]1)C(c1ccc(F)cc1)CC(=O)N2 (stereo not given) | 1.7
O=C1CSC(=S)N1CCc1ccc(Cl)cc1 | -1.2
CCOC(=O)C(C)Oc1ccc(C)c(NC(=O)c2ccc(Cl)cc2[N+](=O)[O-])c1 (stereo not given) | 1.1
COc1ccc(C2c3c(oc4cc(C)c(C)cc4c3=O)C(=O)N2c2ccc(C)cn2)cc1OC (stereo not given) | 0.71
Cc1nn(S(=O)(=O)c2cccc(C(F)(F)F)c2)c(C)c1Sc1nccc(-c2cccnc2)n1 | -2
Cc1nn(-c2ccccc2)c(C)c1-c1ccccc1O | 0.59
CCOC(=O)N1CCN(C(=O)N2c3ccccc3Sc3ccccc32)CC1 | 4.7*
Cc1ccc(S(=O)(=O)N/N=C/C(=O)O)cc1 | -1
COc1cccc(-c2nn3c(-c4ccccc4)nnc3s2)c1 | -0.19
CCCSc1ccc([N+](=O)[O-])c(NC(=O)c2nn(-c3ccccc3)nc2C)c1 | -0.71
CC1=C(C(=O)OCCc2ccccc2)C(c2ccc(C)o2)C2=C(CC(c3cccs3)CC2=O)N1 (stereo not given) | 1.2
Cc1cc(C(=O)Nc2cc(C(F)(F)F)ccc2N2CCOCC2)nn1-c1ccccc1 | 1.7
O=C1OC(c2ccccc2)=C(C(=S)Nc2ccc(Cl)cc2)C1=O | -0.92
CCNS(=O)(=O)c1ccc(F)cc1 | -0.33
CCc1cc2c(=O)c(-c3nc4ccccc4n3C)c(C)oc2cc1O | 1.3
C=CCN1C(=O)C(O)(CC(=O)c2cc(C)ccc2C)c2ccccc21 (stereo not given) | 9.4*
COc1ccc(C2CC(=O)C3=C(C2)NC(C)=C(C(=O)OC(C)C)C3c2cccnc2)cc1 (stereo not given) | 0.39
COc1ccc(O)c(C2=NN3C(C2)c2cccc(OC)c2OC3c2cccs2)c1 (stereo not given) | 3.5*
COC(=O)c1cc(-c2nc(C)cs2)c(SC)s1 | 11
CC(=O)CSc1ccc(C(F)(F)F)cn1 | -0.89
Cc1c(C)c(C)c(C(=O)c2ccc(Cl)cc2)c(C)c1C | 0.14
Cc1c(S(=O)(=O)NC2CCCCNC2=O)sc2ccc(Cl)cc12 (stereo not given) | 1.3
SMILES | Dicer processing
CC(C)Cc1ccc(C(=O)/C=C/N(C)C)cc1 | 0.54
O=C1c2ccccc2NC(c2ccccc2O)N1c1ccc(F)cc1 (stereo not given) | -0.68
O=C(/C=C/Nc1ccc(C(F)(F)F)cc1)c1ccc(F)cc1 | 2.4
CC(C)(C)C1CCc2nc(N)c3c(=O)oc4ccccc4c3c2C1 (stereo not given) | 5*
C=CCOc1ccc(/C(O)=C2/C(=O)C(=O)N(CC3CCCO3)C23C(=O)N(C)c2ccccc23)cc1C (stereo not given) | 5.2*
O=S(=O)(c1ccc(Cl)cc1)n1cnc2ccccc21 | 2.5
CC1=C(C(=O)OC2CCCCC2)C(c2ccccc2Br)C2=C(CCCC2=O)N1 (stereo not given) | -0.3
Cn1ncc2c(NC3CCCCC3)ncnc21 | 0.96
COc1ccc(C(=O)N2CCSC2=S)cc1 | 0.68
O=C1SC(Nc2ccc(Br)cc2)C(=O)N1Cc1ccccc1 (stereo not given) | 2.5
Oc1ccc(O)c(Sc2nnnn2-c2ccccc2)c1 | 3.2*
Cc1[nH]c2ccccc2c1C(=O)CSc1nnc(-c2ccco2)n1-c1ccccc1 | 4.7*
CCOC(=O)c1c(N)oc2c(-c3ccc(C)c(C)c3)c3c(C(=O)OCC)c(N)oc3cc12 | 5*
COc1cccc(/C=N/NC(=S)NCCc2ccccc2)c1OC | -1.4
CCN(CC)CC(=O)Nc1cc(C)nn1-c1ccccc1 | 1.6
CCn1c(SCC(=O)c2ccccc2)nc2sc3c(c2c1=O)CCC3 | -1
CC(C)S(=O)(=O)C/C(N)=N/OCc1ccc(Cl)cc1 | -0.68
CCOC(=O)c1cc(C)nc2ccc(Br)cc12 | -0.87
CCOC(=O)C1CCN(Cc2ccccc2)CC1=O (stereo not given) | -0.22
CC(C)=NNC(=S)Nc1ccc(Cl)cc1 | 6*
OC(Cn1ccc2ccccc21)Cn1c(Cc2ccccc2)nc2ccccc21 (stereo not given) | 0.95
O=[N+]([O-])c1cccc(-c2nnn(Cc3c(F)cccc3Cl)n2)c1 | 9.3
COc1ccc(NC(=O)CSc2nnc(-c3csc4c3CCCC4)o2)cc1 | 0.92
CCOC(=O)C1=C(O)CCN(C)C1 | 14*
C/C(=N\Nc1nc(C(C)(C)C)cs1)c1ccc(Br)cc1 | -2.8
SMILES | Dicer processing
N=S(c1ccc(Cl)cc1)c1cccs1 (stereo not given) | 0.78
O=C1CCC(=O)N1c1nc2n(n1)C(c1ccccc1)C=C(c1ccccc1)N2 (stereo not given) | 2.5
CSC(N)=Nc1csc(C(F)(F)F)c1-c1ccccc1 | 1.6
FC(F)(F)c1cccc(-c2ccnc3cc(-c4nc(-c5ccc(Cl)cc5)cs4)nn23)c1 | -0.41
COc1ccc(O)c(C2=Nc3ccccc3N=C(C(F)(F)F)C2)c1 | 3.2*
CC(C)c1ccc(NC(=O)CSc2nc3cc(C(F)(F)F)ccc3n2C(C)C)cc1 | -0.58
Nc1ccc(-c2nc3cc(Cl)ccc3o2)cc1 | 3.2*
CSc1nc(/N=C/N(C)C)n2nc(C)cc2n1 | -1.7
CCc1ccc(-c2cc(O)cc3sc(=O)oc23)cc1 | 1.9
COC(=O)c1c(OC)ccc(N=C/C(C(C)=O)=C(\C)O)c1OC | -0.8
O=C(Cn1nnc(-c2ccccc2Oc2ccc(Cl)cc2Cl)n1)NNC(=S)Nc1cc(Cl)cc(Cl)c1 | 6.3*
CSc1sc(C#N)c2c1/C(=N\O)CCC2 | 4.4*
CCN(C(=O)c1ccccc1)c1cccc2ccccc12 | -1.2
COc1cc(C2C(C(=O)OC(C)C)=C(C)NC3=C2C(=O)CCC3)cc(Cl)c1O (stereo not given) | -1.4
Cc1c(Cl)cccc1S(=O)(=O)N1CCCN(c2nc3ccc(Cl)cc3s2)CC1 | -0.8
Cc1cc([N+](=O)[O-])nn1Cc1cccc(C(=O)O)c1 | 0.47
O=C1CCCC2=C1C(c1ccc(F)cc1)C1C(=O)c3ccccc3C1=N2 (stereo not given) | -0.85
COC(=O)c1ccc2ncccc2c1 | -0.59
O=c1c(=CNc2ccccc2)c(=O)c2cccc3cccc1c32 | 0.59
CS(=O)(=O)Nc1ccccc1Oc1ccc(Cl)cc1Cl | 0.71
CCOC(=O)c1sc(SC)nc1NC(=O)C(Cl)Cl | 0.94
COc1ccc(-c2nnc(SCc3cccc(Cl)c3)o2)c(OC)c1 | -0.48
CCNC(=O)NNc1c(Cl)cncc1Cl | -3.7
C=CCOc1ccc(C(=O)N(Cc2ccc(C(C)C)cc2)C2CCS(=O)(=O)C2)cc1 (stereo not given) | 1.2
CC(C)(C)OC(=O)CCNC(=O)Nc1cccc2ccccc12 | 0.29
SMILES | Dicer processing
CCCN(CCC)C(=O)C1Sc2nnc(-c3ccccc3)n2NC1c1ccccc1 (stereo not given) | -0.05
S=c1[nH]c(=S)c2cnc(N3CCOCC3)nc2[nH]1 | 3.4*
CC1=CC(C)(C)N=C(Nc2nc(C)c3cc(C)cc(C)c3n2)N1 | -0.43
Cc1ccc(S(=O)(=O)NCc2ccc3c(c2)OCO3)cc1C | 0.26
CSC(=S)NNC(=O)c1cc(C)on1 | 0.27
CCOC(=O)c1oc2ccc(OC)cc2c1CSc1ccccn1 | 4*
FC(F)(F)c1cnc(CSc2ccc(Cl)cc2)c(Cl)c1 | -0.5
FC(F)(F)c1cccnc1SCc1ccc(Cl)cc1 | -1.6

Compound activity deposited in PubChem BioAssay by Center for Chemical Genomics, University of Michigan.
